{
  "source": "PubChem BioAssay AID648",
  "about": "(SRMLSC, 2007)",
  "note": "Out of some 86,000 compounds screened, about 920 (1.1%) were called active. The list comes from a sample in which actives are over-represented; it also holds similar structures and randomly drawn compounds. Unmarked numbers belong to inactive results.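 How the source made its calls: active means viability at or below 30%; inactive means viability above 30%.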",
  "data": [
    {"experiment": "endothelial cell growth inhibition – HUVEC, 384-well, primary screen (AID 648);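 further: 100% = median luminescence of DMSO-only cell control wells on each plate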", "settings": "HUVEC proliferation, CellTiter-Glo luminescence, 72 h; hits give low values; screened at 10 µM (by protocol)", "values": [
      {"smiles": "CCN(CC)C(=O)CC1(c2ccccc2OC)CCOC(C(C)C)C1", "note": "(stereo not drawn)", "viability": "103%"},
      {"smiles": "CCCCOC(=O)Cn1c(=N)n(CCN(CC)CC)c2ccccc21", "viability": "104%"},
      {"smiles": "CCCn1c(=O)c2ccccc2n2c(SCC(=O)/C(C#N)=C(\\C)N)nnc12", "viability": "83.6%"},
      {"smiles": "COc1ccc(CCNC(=O)CN(c2ccccc2)S(C)(=O)=O)cc1OC", "viability": "94.6%"},
      {"smiles": "Cc1cc(Br)ccc1NC(=O)C1CCCO1", "note": "(stereo not drawn)", "viability": "90.3%"},
      {"smiles": "COc1nc(NC2CCCCC2)nc(N2CCCCCC2)n1", "viability": "77.8%"},
      {"smiles": "FC(F)(F)c1nnc2ccc(N3CCN(c4ccccc4)CC3)nn12", "viability": "85.4%"},
      {"smiles": "OC(CN=c1sc2ccccc2n1CC(O)COc1ccccc1)COc1ccccc1", "note": "(stereo not drawn)", "viability": "28.9% (active)"},
      {"smiles": "CCn1c(SCC(=O)Nc2ccc(S(=O)(=O)Nc3onc(C)c3C)cc2)nnc1-c1ccccc1", "viability": "89.5%"},
      {"smiles": "O=C(NCCC1=CCCCC1)C1CCN(Cc2cnn(-c3ccccc3)c2-n2cccc2)CC1", "viability": "28.4% (active)"},
      {"smiles": "CCn1c(CNC(=O)c2ccccc2)nnc1SCC(=O)N1CCN(c2ccccc2)CC1", "viability": "98.7%"},
      {"smiles": "C1=C(CCNc2ncnc3c2cnn3-c2ccccc2)CCCC1", "viability": "94.9%"},
      {"smiles": "C=CCn1c(N)c(S(=O)(=O)c2cccs2)c2nc3ccccc3nc21", "viability": "107%"},
      {"smiles": "Cc1ccc(NC(=O)CCN2CCc3ccccc3C2)cc1", "viability": "103%"},
      {"smiles": "CC(C)CCNc1nc(N2CCCC2)c2c(c1C#N)CCN(C)C2", "viability": "2.55% (active)"},
      {"smiles": "O=C(NCc1ccccc1)C1CCCN(S(=O)(=O)c2cccs2)C1", "note": "(stereo not drawn)", "viability": "93%"},
      {"smiles": "CCOC(=O)c1nnn(-c2nonc2-n2cccc2)c1CN1CCC(C(=O)OCC)CC1", "viability": "92.5%"},
      {"smiles": "CCOC(=O)c1nnn(-c2nonc2-n2cccc2)c1CN1CCOCC1", "viability": "100%"},
      {"smiles": "CCOC(=O)c1ccc(N2C(=O)CC(N(C)Cc3ccccc3)C2=O)cc1", "note": "(stereo not drawn)", "viability": "92.5%"},
      {"smiles": "O=C(Nc1cccc(NC(=O)c2ccco2)c1)c1cnccn1", "viability": "83.6%"},
      {"smiles": "Cc1cccc(Nc2ccccc2C(=O)NCc2ccco2)c1C", "viability": "63.9%"},
      {"smiles": "C=CCn1c(SCC(=O)/C(C#N)=C(\\C)N)nc2sc(C)c(C)c2c1=O", "viability": "28% (active)"},
      {"smiles": "Cc1cc(-n2nc(C)cc2C)n2nc(C)c(-c3ccccc3)c2n1", "viability": "106%"},
      {"smiles": "COc1cccc(-c2nnc(NC(=O)c3ccc(S(=O)(=O)N(CC(C)C)CC(C)C)cc3)o2)c1", "viability": "23.6% (active)"},
      {"smiles": "CC(=O)Oc1ccc(C(C)=O)c2c1OCCO2", "viability": "82.4%"},
      {"smiles": "CC(C)c1ccc(-c2noc(C3CCCN(S(C)(=O)=O)C3)n2)cc1", "note": "(stereo not drawn)", "viability": "82.4%"},
      {"smiles": "CCCN(Cc1cc2cccc(C)c2[nH]c1=O)S(C)(=O)=O", "viability": "95.8%"},
      {"smiles": "Cc1ccc(O/C=C2\\OC(=O)c3ccccc32)cc1", "viability": "98.2%"},
      {"smiles": "CCN(CC)C(=O)CSc1ncnc2c1cnn2-c1ccccc1", "viability": "123%"},
      {"smiles": "CCOc1ccc(S(=O)(=O)Nc2ccc(S(=O)(=O)Nc3cc(OC)ccc3OC)cc2)cc1", "viability": "95.7%"},
      {"smiles": "CCN(c1ccccc1)S(=O)(=O)c1ccc(C(=O)Nc2nccs2)cc1", "viability": "104%"},
      {"smiles": "CCC1(C)Cc2c(sc3nc4n(c(=O)c23)CCCS4)CO1", "note": "(stereo not drawn)", "viability": "101%"},
      {"smiles": "CC(C)(C)C(=O)Cn1c(NCCO)nc2ccccc21", "viability": "95.1%"},
      {"smiles": "CCCCCN1CC(O)=C(c2nc(-c3ccc(Cl)cc3)cs2)C1=N", "viability": "102%"},
      {"smiles": "COC(=O)c1ccc(CSc2nnc(NC(C)C)s2)cc1", "viability": "96.9%"},
      {"smiles": "Cc1ccc(CN2CCN(/N=C/c3ccco3)CC2)c(C)c1", "viability": "104%"},
      {"smiles": "Cc1ccc(CNC(=O)C2CCCN2C(=O)NCc2ccccc2)cc1", "note": "(stereo not drawn)", "viability": "102%"},
      {"smiles": "COC(=O)c1c(C)c(C)nc(N)c1C#N", "viability": "104%"},
      {"smiles": "CCCC1(C(=O)OCC)NC(c2ccc(N(C)C)cc2)C2C(=O)N(c3ccc4c(c3)OCCO4)C(=O)C21", "note": "(stereo not drawn)", "viability": "104%"},
      {"smiles": "CCC(=O)NC(Nc1nc2ccc(C)cc2s1)(C(=O)OC)C(F)(F)F", "note": "(stereo not drawn)", "viability": "101%"},
      {"smiles": "N#CCSc1nc2ccc(N3CCOCC3)cc2c(=O)n1CCc1ccccc1", "viability": "90.5%"},
      {"smiles": "CCC1(C)Cc2c(sc3nc(SC)nc(N)c23)CO1", "note": "(stereo not drawn)", "viability": "93.2%"},
      {"smiles": "CCOC(=O)c1cc2c(ccn2C)n1CC(=O)N1CCC(C)CC1", "viability": "93.4%"},
      {"smiles": "Cc1[nH][nH]c(=O)c1N=Nc1ccccc1", "viability": "109%"},
      {"smiles": "CCc1c(O)nc(SCC(=O)Nc2ccccc2)n(C(C)CC)c1=O", "note": "(stereo not drawn)", "viability": "96.5%"},
      {"smiles": "CCn1c(COc2ccc(OC)cc2)nnc1SCC(=O)Nc1cc(OC)ccc1OC", "viability": "98%"},
      {"smiles": "C=C(C)COc1ccc(-c2n[nH]c(C)c2-c2ccccc2OC)c(O)c1", "viability": "23.9% (active)"},
      {"smiles": "COc1ccc(-n2nnnc2SCc2nc(N)nc(N3CCOCC3)n2)cc1", "viability": "96.3%"},
      {"smiles": "C#CCNc1nc(C(C)C)nc2c1nnn2Cc1ccccc1F", "viability": "127%"},
      {"smiles": "CCN1CCc2c(C#N)c(NCc3ccccc3)nc(NCCO)c2C1", "viability": "79.7%"},
      {"smiles": "C=C(C)CSc1nnc(-c2ccc(C)cc2)n1N", "viability": "93.8%"},
      {"smiles": "Cc1ccc(C)c(NC2=NCC(=O)N2c2ccc3c(c2)OCCO3)c1", "viability": "103%"},
      {"smiles": "Cc1nc2ccccc2c(=O)n1CCCn1ccnc1", "viability": "92.5%"},
      {"smiles": "Cc1nc2nc(COc3ccccc3)[nH]n2c(=O)c1C", "viability": "88.1%"},
      {"smiles": "Cc1ccc(C2(C(F)(F)F)N=C3Sc4cc(C)cc(C)c4N3C(=O)N2)cc1", "note": "(stereo not drawn)", "viability": "21.8% (active)"},
      {"smiles": "CC(C)Cc1nc(N2CCOCC2)c(C#N)c2c1CCC2", "viability": "103%"},
      {"smiles": "Cc1cccc(N2C(=O)c3cccnc3C2=O)c1", "viability": "95.8%"},
      {"smiles": "COn1c(=O)c(=O)n(OC)c2ccccc21", "viability": "105%"},
      {"smiles": "CN(C)CCNC(CC(=O)Nc1ccc(Cl)c(Cl)c1)C(=O)O", "note": "(stereo not drawn)", "viability": "93.2%"},
      {"smiles": "Cc1ccc(S(=O)(=O)/N=C(\\CN2CCOCC2)N2CCOCC2)cc1", "viability": "89.5%"},
      {"smiles": "Cc1ccc(NC(=S)NC(NC(=O)Cc2cccc3ccccc23)C(Cl)(Cl)Cl)cc1", "note": "(stereo not drawn)", "viability": "4.6% (active)"},
      {"smiles": "CCCCc1nnc(NC(=O)CS(=O)(=O)Cc2ccccc2)s1", "viability": "107%"},
      {"smiles": "Cc1ccc(S(=O)(=O)NCCSC(C)(C)C)cc1", "viability": "103%"},
      {"smiles": "Clc1ccc(COn2c(-c3ccc(Cl)cc3Cl)nc3ncccc32)cc1", "viability": "86%"},
      {"smiles": "N#CCSc1nc2c(c(=O)n1Cc1ccccc1)C1(CCCC1)Cc1ccccc1-2", "viability": "101%"},
      {"smiles": "Cc1cc(C)n(-c2nc(SCC(=O)N3CCCC3)c3c4c(sc3n2)CCCC4)n1", "viability": "16.2% (active)"},
      {"smiles": "COC(=O)c1ccccc1Oc1c(F)c(F)nc(N2CCOCC2)c1F", "viability": "95.4%"},
      {"smiles": "COC(=O)C(C(=O)Nc1cccc(C)n1)C1CCCCCC1", "note": "(stereo not drawn)", "viability": "88.7%"},
      {"smiles": "COc1ccc(-c2cc(C(F)(F)F)nc(S(C)(=O)=O)n2)cc1OC", "viability": "13.2% (active)"},
      {"smiles": "COc1cccc(NC(=O)Cc2ccc(C)cc2)c1", "viability": "95.9%"},
      {"smiles": "Cc1nc(-c2ccc(NC(=O)c3cccs3)cc2)cs1", "viability": "89.5%"},
      {"smiles": "CC(C)CC[n+]1ccn(C2=C([O-])c3ccccc3C(=O)/C2=N\\S(=O)(=O)c2ccccc2)c1", "viability": "20.6% (active)"},
      {"smiles": "CCN(CC)CCCNC(=O)CCc1ccccc1", "viability": "103%"},
      {"smiles": "Cc1ccc(-c2noc(CC(c3ccccc3)c3ccccc3)n2)cc1", "viability": "135%"},
      {"smiles": "COc1cc(C(=O)OC(C)C(=O)NCC2CCCCC2)cc(NC(=O)c2ccco2)c1OC", "note": "(stereo not drawn)", "viability": "100%"},
      {"smiles": "COCc1[nH][nH]c(=O)c1C=Nc1ccc(F)cc1F", "viability": "86.9%"},
      {"smiles": "Cc1cc(C)cc(NC(=O)c2cccc(NC(=O)C3C4CC5OC(=O)C3C5C4)c2)c1", "note": "(stereo not drawn)", "viability": "92.7%"},
      {"smiles": "c1ccc(-n2nc3ccccc3n2)cc1", "viability": "94.1%"},
      {"smiles": "Cc1ccc(/C=N/NC(=O)C2=NNC(c3ccccc3)(c3ccccc3)C2)c(O)c1", "viability": "25.4% (active)"},
      {"smiles": "CCCc1nc(NCc2ccc3c(c2)OCO3)c2nnn(Cc3ccccc3Cl)c2n1", "viability": "73.6%"},
      {"smiles": "O=C1c2ccccc2C(=O)N1CCCc1nc(-c2ccccc2)no1", "viability": "111%"},
      {"smiles": "COc1ccccc1-c1nc(C#N)c(N2CCC(C(N)=O)CC2)o1", "viability": "95.4%"},
      {"smiles": "Cc1nc2c(-c3ccccc3)c(C)[nH]n2c(=O)c1Cl", "viability": "12% (active)"},
      {"smiles": "COc1ccc([N+](=O)[O-])cc1C1NN=C(c2cccc3ccccc23)S1", "note": "(stereo not drawn)", "viability": "81.9%"},
      {"smiles": "COc1ccc(N(CC(=O)NC2CCCCC2)S(=O)(=O)c2c(C)[nH]c(=O)[nH]c2=O)cc1", "viability": "96.7%"},
      {"smiles": "C/C(=N\\NC(=O)c1nc(C)cc(C)n1)c1ccccc1", "viability": "93.6%"},
      {"smiles": "CC(=O)c1cccc(NC(=O)Nc2ccc(C)cc2)c1", "viability": "90%"},
      {"smiles": "Cc1[nH][nH]c(=O)c1C(c1ccc(-c2ccc(Cl)cc2)o1)c1c(C)[nH][nH]c1=O", "viability": "24% (active)"},
      {"smiles": "CN(Cc1ccccc1)C(=O)COc1ccccc1", "viability": "98.7%"},
      {"smiles": "CCOC(=O)c1cnc(SCC(=O)Nc2cccc(OC)c2)nc1N", "viability": "93.3%"},
      {"smiles": "Cc1ccc2oc(=O)c3cnn(CC(=O)N(Cc4ccco4)C4CCCCC4)c3c2c1", "viability": "84%"},
      {"smiles": "CCOC(=O)c1sc(NC(=O)CSc2nc(C)cc(C(F)(F)F)n2)c(C#N)c1C", "viability": "88.5%"},
      {"smiles": "CC(C)(C)C1CCc2c(sc3nc(SCC(N)=O)nc(N)c23)C1", "note": "(stereo not drawn)", "viability": "48.8%"},
      {"smiles": "CCn1nc(C)c(NC(=O)/C=C/c2ccc(OC)c(COc3ccc(Br)cc3)c2)c1C", "viability": "10.6% (active)"},
      {"smiles": "Cc1nc(SCC(=O)Nc2cc(C)on2)c2c3c(sc2n1)CCCC3", "viability": "75.7%"},
      {"smiles": "C=CCn1c(N)cc(=O)nc1SCC(=O)Nc1cccc2ccccc12", "viability": "103%"},
      {"smiles": "O=C(C(NS(=O)(=O)c1cccc2nsnc12)c1ccccc1)N1CCN(c2ccccc2)CC1", "note": "(stereo not drawn)", "viability": "101%"},
      {"smiles": "O=C(CSCc1c(F)cccc1Cl)NCC1CCCO1", "note": "(stereo not drawn)", "viability": "101%"}
    ]}
  ]
}
